# Among all 360,000 compounds or so, about 25,000 (6.9%) were called active. A call without a number means that no potency is given here. Not shown: some 9% with an inconclusive outcome. The call rests on the fitted dose curve; in most records, active means well fitted inhibition curve with a large enough effect; inconclusive means small, poorly fitted or top-dose-only effect; inactive means flat fitted curve, though single readings scatter. The sample as a whole holds a higher share of actives than the screen did.
# Biological target: Luciferin 4-monooxygenase (Photinus pyralis) (UniProt P08659)
# Sequence (P08659 whole entry, looked up): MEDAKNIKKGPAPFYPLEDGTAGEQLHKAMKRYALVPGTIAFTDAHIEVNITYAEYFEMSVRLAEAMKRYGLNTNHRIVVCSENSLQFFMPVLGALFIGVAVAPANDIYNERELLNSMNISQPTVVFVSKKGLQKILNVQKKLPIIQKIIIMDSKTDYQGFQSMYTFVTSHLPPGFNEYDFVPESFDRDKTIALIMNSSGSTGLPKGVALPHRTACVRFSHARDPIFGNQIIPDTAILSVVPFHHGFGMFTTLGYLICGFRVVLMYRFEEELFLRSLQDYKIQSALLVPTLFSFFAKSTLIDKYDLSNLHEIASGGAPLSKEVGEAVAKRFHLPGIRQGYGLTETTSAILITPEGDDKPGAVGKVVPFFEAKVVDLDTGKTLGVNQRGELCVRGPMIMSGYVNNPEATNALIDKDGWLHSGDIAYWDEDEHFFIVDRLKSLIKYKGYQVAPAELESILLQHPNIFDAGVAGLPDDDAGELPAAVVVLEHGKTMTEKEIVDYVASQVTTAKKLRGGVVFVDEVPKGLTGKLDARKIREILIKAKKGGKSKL
# Assay: qHTS profiling assay for firefly luciferase inhibitor/activator using purifed enzyme and Km concentrations of substrates (counterscreen for miR-21 project); further: nearly all actives have a fitted effect of over 55% in size
# Details: purified FLuc, luminescence inhibition; series mostly up to 57.5 µM
# Text: MLPCN Grant: 1 R21 NS059478-01 (miR-21 grant) Assay Provider: NCGC NCGC Assay Overview: Firefly (Photinus pyralis) luciferase is one of the most commonly used transcriptional reporters for a number of reasons. It is considered one of the more dynamically responsive reporters -that is, responsive to changes in reporter transcription - as it requires no post-translational modifications and is enzymatically active directly after protein synthesis (Wood, 1998). Additionally, the half-life of the luciferase protein is short relative to other reporter-gene products (Wood, 1995). Whereas reporters with long half-lives potentially allow for increased signal due to accumulation of reporter-gene product, once accumulated in the cell, dynamic changes in reporter-gene expression may be difficult to detect(Fan and Wood, 2007; Almond et al., 2004). It has been shown that wild-type P. pyralis luciferase has a half-life of approximately […] hours in mammalian cells (Thompson et al., 1991). Firefly luciferase reporter-gene assays are also generally considered one of the most sensitive assay types (Wood, 1995; Wood, 1998). Although light produced in a bioluminescence reaction is of lower intensity than that produced during fluorescence emission, this is offset by little to no background light inherent to luminescent assays. Thus the luciferase reporter can be expressed at much lower levels than fluorescent proteins while still providing robust signal. # However, it was initially observed, in 1991, by Thompson et al., that compounds that resemble the substrates of firefly luciferase (FLuc) can act as competitive inhibitors of the enzyme, and that these compounds, upon interaction with luciferase in the cell, can actually stabilize the protein and increase its half-life. Accumulated intracellular FLuc protein can be measured as an increase in luminescence signal, upon addition of detection reagents (which contain high concentrations of FLuc substrates) commonly used in high-throughput screening. In cell-based reporter gene assays that use FLuc as the reporter gene to quantitate the potential influence of a given compound against the target biology, this apparent increase in luminescence can mistakenly be interpreted as identification of a compound that is active against the target of interest. This is the case for the miR-21 FLuc reporter gene assay used to identify inhibitors of the miR-21 pathway (PubChem AID 2289) - compounds of interest will inhibit miR-21 biogenesis/expression or activity, and are identified by causing an increase in luminescence, due to increased FLuc translation. However, FLuc inhibitory compounds that stabilize the FLuc protein will give an identical read-out, making it difficult to distinguish compounds that are active against the target from those active against FLuc. Previous profiling work to determine the prevalence of compounds that affect FLuc enzymatic activity (PubChem AID 411) identified that ~3% of the MLSMR library (then at ~72K) inhibited FLuc. […] Since the MLSMR had grown to ~350K compounds, and since it was expected that a significant percentage of compounds found active in the miR-21 FLuc assay would be FLuc inhibitors, the library was screened for activity against FLuc using a biochemical assay of purified FLuc and KM concentrations of FLuc substrates (D-luciferin and ATP).
# NCGC Assay Protocol Summary: Reagents: 50mM Tris acetate, pH 7.5; 10mM Mg acetate; 10uM D-luciferin (Sigma #L9504); 10uM ATP; 0.01% Tween-20; 0.05% BSA; 10nM P. pyralis luciferase (Sigma #L9506) Control compounds used were two known firefly luciferase inhibitors (compounds (2) and (5) in Auld et al., 2010), and DMSO. […]
row,Structure (SMILES),Potency
1,Cc1ccc(S(=O)(=O)c2c(Nc3cccc(Cl)c3)sc(C(=O)c3ccc4c(c3)OCO4)c2N)cc1,inactive
2,COc1cccc(-c2nnc(NC(=O)c3ccc(S(=O)(=O)N(CC(C)C)CC(C)C)cc3)o2)c1,inactive
3,O=C(Nc1sc2c(c1C(=O)O)CCC2)c1ccccc1F,26900 nM (active)
4,O=C(Nc1nc2c(s1)CCCC2)c1ccccc1F,338 nM (active)
5,Cc1ccc(S(=O)(=O)n2nc(-c3ccc(Cl)cc3)nc2NCc2ccccc2)cc1,inactive
6,COc1cccc(C(=O)Nc2nnc(S(=O)(=O)N(C)c3ccccc3)s2)c1,inactive
7,COc1cccc(CNC(=O)Cn2ncn3c(cc4ccccc43)c2=O)c1,inactive
8,NC(=O)Cc1ccc2c(c1)[nH]c1ccccc12,inactive
9,O=C(c1ccc(Cn2cc([N+](=O)[O-])cn2)o1)N1CCCC1,inactive
10,CCc1nonc1NC(=O)c1oc2ccc(Cl)cc2c1C,inactive
11,CCCCCOC(=O)c1ccc(N2C(=O)C3C4C=CC(C4)C3C2=O)cc1 (stereo not drawn),inactive
12,COCC(=O)Nc1nnc(COc2ccccc2)s1,inactive
13,COc1ccccc1C(=O)NC(CCSC)C(=O)N1CCN(C(C)=O)CC1 (stereo not drawn),inactive
14,CC(=O)N1CCCc2ccc(NS(=O)(=O)c3ccc(F)cc3F)cc21,inactive
15,COc1ccc(C(C(O)C(=O)c2c[nH]c3ccccc23)N2CCN(c3ccccc3)CC2)cc1 (stereo not drawn),inactive
16,CC(=O)Nc1ccc2nc(SCCOc3cc(C)cc(C)c3)sc2c1,inactive
17,Cc1ccc(C(C)C)c(OCCSc2nc3ccccc3n2CC(=O)O)c1,inactive
18,CSc1ncc(C(=O)NCCCc2ccccc2)c(C)n1,inactive
19,NC(=O)c1c(NC(=O)c2ccccc2)sc2c1CCCC2,675 nM (active)
20,CC1Cc2ccccc2N1C(=O)CSc1nnc(C2CC2)n1C (stereo not drawn),inactive
21,Cc1cccc(OC(=O)c2sc3ncn(C)c(=O)c3c2C)c1,12000 nM (active)
22,COc1cc(C(F)(F)F)nc2c(Br)c(C(C)(C)C)nn12,inactive
23,COc1ccc(C(CC(=O)c2ccccc2)S(=O)(=O)c2ccccc2)cc1 (stereo not drawn),478 nM (active)
24,COc1ccc(NC(=O)N2CCCC(C(=O)Nc3ccccc3OC)C2)cc1 (stereo not drawn),inactive
25,COc1cccc(-n2ccn(CC(=O)NCc3ccc(C)cc3)c(=O)c2=O)c1,inactive
26,CN1C(=O)/C(=C\c2cc(Br)cs2)c2ccccc21,4260 nM (active)
27,CC1CCCC(NC(=O)COC(=O)[C@@H]2CC(O)CN2S(=O)(=O)c2ccc3c(c2)OCCO3)C1C (stereo partly drawn),inactive
28,CSc1ncc(Cl)c(C(=O)Nc2ccc(S(=O)(=O)N3CCCC(C)C3)cc2)n1 (stereo not drawn),inactive

# Reference: PubChem BioAssay AID588342 (National Center for Advancing Translational Sciences (NCATS), 2011)
